Measurements: PubChem BioAssay (NCATS)
Values without a mark were called inactive. Calls come from the whole dose curve; as a rule, active = well fitted curve in the direction sought with a large enough effect; inconclusive = small, poorly fitted or top-dose-only effect, or another doubt; inactive = no such curve, though single readings can be large; an effect the other way counts as inactive or inconclusive. Results filed as inconclusive are left out.

test system: not listed separately; test: qHTS of Trypanosoma Brucei Inhibitors: LOPAC Validation (AID 624147); details: purified enzyme assay, luminescence, 45 min; series mostly up to 57.5 µM; activity change, negative = inhibition: at the top concentration
Outline: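 Quantitative HTS: titrated library compounds versus trypanosomal pyruvate kinase in TEA buffer (pH 7.2) containing KCl, MgCl2, BSA and Tween-20. Reactions were initiated with ADP, 130 uM final. Kinase-Glo Plus luminescence was read after 45 min at RT.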
Note: 0% is about no effect.

| Structure (SMILES) | activity change, negative = inhibition |
| --- | --- |
| CC(C)NC(C)Cc1ccc(I)cc1 (stereo not drawn) | -13.1% |
| C[C@@H]1O[C@H](C[N+](C)(C)C)C[C@H]1O | -5.56% |
| CC(=O)[C@H]1CCC2C3CC[C@H]4C[C@H](O)CC[C@]4(C)C3CC[C@@]21C (stereo partly drawn) | -4.73% |
| NC1CC1c1ccccc1 (stereo not drawn) | -8.31% |
| COC(=O)[C@@H](N)CCCN=C(N)N[N+](=O)[O-] | -2.41% |
| CCCCc1ccc(C(=O)O)nc1 | -12.3% |
| C=CCN1CC[C@]23CCCCC2[C@H]1Cc1ccc(O)cc13 (stereo partly drawn) | -9.01% |
| CCCN(CCC)C1CCc2ccc(O)cc2C1 (stereo not drawn) | -10.9% |
| S=C(NC1CCCCC1)N1CCC(c2cnc[nH]2)CC1 | -15.2% |
| CCCN(CCC)[C@@H]1CCc2ccc(O)cc2C1 | -3.84% |
| NC(=O)CN1CC(O)CC1=O (stereo not drawn) | -8.58% |
| CS(=N)(=O)CC[C@H](N)C(=O)O (stereo partly drawn) | -7.4% |
| CCCN1CCC[C@H](c2cccc(O)c2)C1 | -4.72% |
| c1ccc(C2(c3ccccc3)CC2C2=NCCN2)cc1 (stereo not drawn) | -14.3% |
| CN1C2CCC1CC(OC(=O)c1cc(Cl)cc(Cl)c1)C2 (stereo not drawn) | 3.96% |
| NCCc1c[nH]c2ccccc12 | -9.49% |

molecular target: Glucagon-like peptide 1 receptor (Homo sapiens) (UniProt P43220); test: qHTS of GLP-1 Receptor Agonists: LOPAC Validation (AID 624148); details: GLP-1R agonist cell assay; series mostly up to 46.1 µM; activation: at the top concentration;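 note: higher luminescence signal means agonism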
Outline: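 HEK293 cells stably co-expressing a cAMP-responsive luciferase reporter and a hypersensitive GLP-1R were plated 12 h at 37 °C and exposed to compounds for 4-6 hr at 37 °C, 5% CO2. Luminescence was read 12 min after adding detection reagent.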

Sequence of Glucagon-like peptide 1 receptor (Homo sapiens) (P43220 whole entry, looked up): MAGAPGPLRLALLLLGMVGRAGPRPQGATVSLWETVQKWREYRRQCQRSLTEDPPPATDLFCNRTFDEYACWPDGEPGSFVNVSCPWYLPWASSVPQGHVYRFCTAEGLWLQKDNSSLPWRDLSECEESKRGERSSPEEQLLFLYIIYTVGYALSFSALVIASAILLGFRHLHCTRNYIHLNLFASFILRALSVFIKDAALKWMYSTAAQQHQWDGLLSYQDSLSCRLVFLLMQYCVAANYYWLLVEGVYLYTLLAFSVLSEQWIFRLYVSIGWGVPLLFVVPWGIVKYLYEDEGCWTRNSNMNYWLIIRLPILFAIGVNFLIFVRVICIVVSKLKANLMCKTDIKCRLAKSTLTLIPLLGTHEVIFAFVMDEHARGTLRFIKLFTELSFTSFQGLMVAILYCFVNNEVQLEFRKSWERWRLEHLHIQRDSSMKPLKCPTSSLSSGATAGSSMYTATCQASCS

| Structure (SMILES) | activation |
| --- | --- |
| CC(C)NC(C)Cc1ccc(I)cc1 (stereo not drawn) | -1.35% |
| C[C@@H]1O[C@H](C[N+](C)(C)C)C[C@H]1O | 10.2% |
| CC(=O)[C@H]1CCC2C3CC[C@H]4C[C@H](O)CC[C@]4(C)C3CC[C@@]21C (stereo partly drawn) | -1.81% |
| NC1CC1c1ccccc1 (stereo not drawn) | -1.34% |
| COC(=O)[C@@H](N)CCCN=C(N)N[N+](=O)[O-] | 0.554% |
| CCCCc1ccc(C(=O)O)nc1 | -1.82% |
| C=CCN1CC[C@]23CCCCC2[C@H]1Cc1ccc(O)cc13 (stereo partly drawn) | -1.86% |
| CCCN(CCC)C1CCc2ccc(O)cc2C1 (stereo not drawn) | -1.78% |
| S=C(NC1CCCCC1)N1CCC(c2cnc[nH]2)CC1 | -1.66% |
| CCCN(CCC)[C@@H]1CCc2ccc(O)cc2C1 | -1.28% |
| NC(=O)CN1CC(O)CC1=O (stereo not drawn) | -1.88% |
| CS(=N)(=O)CC[C@H](N)C(=O)O (stereo partly drawn) | 14% |
| CCCN1CCC[C@H](c2cccc(O)c2)C1 | 5.18% |
| c1ccc(C2(c3ccccc3)CC2C2=NCCN2)cc1 (stereo not drawn) | -0.123% |
| CN1C2CCC1CC(OC(=O)c1cc(Cl)cc(Cl)c1)C2 (stereo not drawn) | -0.826% |
| NCCc1c[nH]c2ccccc12 | -0.989% |

test system: not listed separately; test: qHTS of Nrf2 Activators: LOPAC Validation (AID 624149); details: Nrf2/ARE reporter cell assay; series mostly up to 46.1 µM; activation: at the top concentration
Outline: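 AREc32 cells carrying an ARE-driven firefly luciferase were grown overnight in OPTI-MEM with 5% FBS, then exposed to compounds for 24 hr at 37 deg C. Luciferase signal was read after 30 min with Steady-Glo at RT.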

| Structure (SMILES) | activation |
| --- | --- |
| CC(C)NC(C)Cc1ccc(I)cc1 (stereo not drawn) | -1.79% |
| C[C@@H]1O[C@H](C[N+](C)(C)C)C[C@H]1O | 1.06% |
| CC(=O)[C@H]1CCC2C3CC[C@H]4C[C@H](O)CC[C@]4(C)C3CC[C@@]21C (stereo partly drawn) | -2% |
| NC1CC1c1ccccc1 (stereo not drawn) | -2.29% |
| COC(=O)[C@@H](N)CCCN=C(N)N[N+](=O)[O-] | 1.96% |
| CCCCc1ccc(C(=O)O)nc1 | -1.38% |
| C=CCN1CC[C@]23CCCCC2[C@H]1Cc1ccc(O)cc13 (stereo partly drawn) | -2.47% |
| CCCN(CCC)C1CCc2ccc(O)cc2C1 (stereo not drawn) | -1.71% |
| S=C(NC1CCCCC1)N1CCC(c2cnc[nH]2)CC1 | 0.696% |
| CCCN(CCC)[C@@H]1CCc2ccc(O)cc2C1 | -2.03% |
| NC(=O)CN1CC(O)CC1=O (stereo not drawn) | -0.983% |
| CS(=N)(=O)CC[C@H](N)C(=O)O (stereo partly drawn) | 0.739% |
| CCCN1CCC[C@H](c2cccc(O)c2)C1 | -2.48% |
| c1ccc(C2(c3ccccc3)CC2C2=NCCN2)cc1 (stereo not drawn) | -1.21% |
| CN1C2CCC1CC(OC(=O)c1cc(Cl)cc(Cl)c1)C2 (stereo not drawn) | 1.17% |
| NCCc1c[nH]c2ccccc12 | -0.999% |
